Experiments:
Assay in all cases: DAPPL (digital affinity profiling via proximity ligation, sequencing); 10 mM Tris-HCl pH 7.5, 50 mM NaCl, 1 mM DTT, 4% glycerol, room temperature, 30 min; GST-TFs on glutathione beads, 16-mer random dsDNA library, 0.1% formaldehyde crosslink after washing; high values mean tight binding
Details in all cases: protein: recombinant; tags: N-terminal GST; dsDNA, one strand shown
FLI1 = molecular target: T1, FLI1 (Homo sapiens, UniProt Q01543 1-452)
T1 sequence: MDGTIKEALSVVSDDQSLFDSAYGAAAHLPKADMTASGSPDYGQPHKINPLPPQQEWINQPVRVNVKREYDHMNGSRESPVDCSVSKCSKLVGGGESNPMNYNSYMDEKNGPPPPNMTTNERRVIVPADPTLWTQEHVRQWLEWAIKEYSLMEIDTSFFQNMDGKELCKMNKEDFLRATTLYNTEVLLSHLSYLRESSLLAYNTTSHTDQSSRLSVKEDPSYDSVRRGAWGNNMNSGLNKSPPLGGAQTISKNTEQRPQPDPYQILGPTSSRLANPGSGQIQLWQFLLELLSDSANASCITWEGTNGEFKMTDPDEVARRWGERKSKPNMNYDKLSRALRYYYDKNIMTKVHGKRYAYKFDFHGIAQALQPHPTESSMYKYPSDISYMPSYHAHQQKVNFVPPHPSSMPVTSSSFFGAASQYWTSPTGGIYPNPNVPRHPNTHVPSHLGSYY
Procedure, shortened: (§1)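 Each value of binding signal is a hexamer's read frequency for a factor divided by the same hexamer's frequency in the tag-only sample. Barcoded, bead-captured GST fusions of human transcription factors made in yeast were pooled with that sample and incubated with 200 nmole of a random double-stranded 16-mer DNA library in Tris/NaCl/DTT/glycerol buffer at room temperature for 30 min. Washing, 0.1% formaldehyde crosslinking, proximity ligation, PCR and Illumina NextSeq500 sequencing followed.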

ELK1 = molecular target: T2, ELK1 (Homo sapiens, UniProt P19419 1-428)
T2 sequence: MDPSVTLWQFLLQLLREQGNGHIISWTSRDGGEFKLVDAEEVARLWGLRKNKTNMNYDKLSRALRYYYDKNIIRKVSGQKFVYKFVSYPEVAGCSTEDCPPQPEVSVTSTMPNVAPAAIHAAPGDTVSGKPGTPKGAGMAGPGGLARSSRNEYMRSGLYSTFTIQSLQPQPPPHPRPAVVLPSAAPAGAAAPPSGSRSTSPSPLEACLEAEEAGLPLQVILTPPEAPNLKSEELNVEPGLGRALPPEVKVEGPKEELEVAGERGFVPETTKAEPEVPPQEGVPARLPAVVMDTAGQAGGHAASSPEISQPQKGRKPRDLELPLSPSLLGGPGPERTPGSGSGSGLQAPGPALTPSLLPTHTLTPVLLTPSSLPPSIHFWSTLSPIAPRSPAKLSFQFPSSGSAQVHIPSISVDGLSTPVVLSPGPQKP
Procedure, shortened: as §1

GABPA = molecular target: T3, GABPA (Homo sapiens, UniProt Q06546 1-454)
T3 sequence: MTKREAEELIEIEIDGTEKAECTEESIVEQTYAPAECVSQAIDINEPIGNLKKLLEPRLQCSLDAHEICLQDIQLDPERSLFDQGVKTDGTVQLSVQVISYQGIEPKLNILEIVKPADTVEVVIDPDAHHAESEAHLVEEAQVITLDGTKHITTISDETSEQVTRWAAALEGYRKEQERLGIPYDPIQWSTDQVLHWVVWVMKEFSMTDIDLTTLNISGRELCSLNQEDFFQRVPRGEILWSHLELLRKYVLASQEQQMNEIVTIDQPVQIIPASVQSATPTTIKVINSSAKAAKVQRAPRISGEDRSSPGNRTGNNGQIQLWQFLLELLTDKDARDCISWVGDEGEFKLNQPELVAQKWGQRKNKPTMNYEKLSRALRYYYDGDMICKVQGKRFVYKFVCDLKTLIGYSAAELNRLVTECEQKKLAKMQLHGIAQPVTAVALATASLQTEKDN
Procedure, shortened: as §1

ERG = molecular target: T4, ERG (Homo sapiens, UniProt P11308 1-479)
T4 sequence: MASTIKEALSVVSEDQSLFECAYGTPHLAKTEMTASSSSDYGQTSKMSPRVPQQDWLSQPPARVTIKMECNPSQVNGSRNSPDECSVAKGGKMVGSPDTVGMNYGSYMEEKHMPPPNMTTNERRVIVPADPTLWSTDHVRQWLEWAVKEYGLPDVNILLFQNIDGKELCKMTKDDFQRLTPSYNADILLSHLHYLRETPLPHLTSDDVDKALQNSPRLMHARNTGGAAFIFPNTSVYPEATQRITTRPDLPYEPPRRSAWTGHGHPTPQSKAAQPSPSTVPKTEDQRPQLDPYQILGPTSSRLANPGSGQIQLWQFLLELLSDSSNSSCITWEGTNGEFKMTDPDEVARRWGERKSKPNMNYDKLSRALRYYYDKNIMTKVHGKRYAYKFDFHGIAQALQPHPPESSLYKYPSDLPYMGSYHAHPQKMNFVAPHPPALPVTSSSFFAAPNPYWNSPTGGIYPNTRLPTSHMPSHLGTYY
Procedure, shortened: as §1

ELF1 = ELF1 (Homo sapiens, UniProt P32519 1-619)
Procedure, shortened: as §1

EHF = molecular target: T5, EHF (Homo sapiens, UniProt Q9NZC4 1-300)
T5 sequence: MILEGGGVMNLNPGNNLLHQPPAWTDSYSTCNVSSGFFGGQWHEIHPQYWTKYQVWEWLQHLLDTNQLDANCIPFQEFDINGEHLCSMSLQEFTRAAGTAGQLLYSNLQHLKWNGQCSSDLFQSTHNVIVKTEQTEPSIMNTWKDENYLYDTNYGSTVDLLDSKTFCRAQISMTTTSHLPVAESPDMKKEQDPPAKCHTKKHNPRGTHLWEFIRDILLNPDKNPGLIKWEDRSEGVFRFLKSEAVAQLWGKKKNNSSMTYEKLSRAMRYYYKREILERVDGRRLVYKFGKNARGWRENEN
Procedure, shortened: as §1

SPI1 = SPI1 (Homo sapiens, UniProt P17947 1-270)
Procedure, shortened: as §1

SPIB = SPIB (Homo sapiens, UniProt Q01892 1-262)
Procedure, shortened: as §1

ELK3 = molecular target: T6, ELK3 (Homo sapiens, UniProt P41970 1-407)
T6 sequence: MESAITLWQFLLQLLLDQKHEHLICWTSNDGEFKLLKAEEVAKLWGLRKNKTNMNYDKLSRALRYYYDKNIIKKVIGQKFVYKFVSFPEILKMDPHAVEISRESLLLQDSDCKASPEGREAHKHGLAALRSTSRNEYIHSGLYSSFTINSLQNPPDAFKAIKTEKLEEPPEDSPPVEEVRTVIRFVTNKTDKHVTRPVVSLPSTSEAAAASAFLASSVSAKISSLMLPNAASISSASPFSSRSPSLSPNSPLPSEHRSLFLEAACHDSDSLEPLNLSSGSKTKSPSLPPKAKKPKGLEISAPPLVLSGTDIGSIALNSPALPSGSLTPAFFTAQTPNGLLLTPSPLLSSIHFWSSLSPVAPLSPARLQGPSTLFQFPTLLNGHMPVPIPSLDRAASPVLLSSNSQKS
Procedure, shortened: as §1

Chain of ELF1 (P32519 whole entry): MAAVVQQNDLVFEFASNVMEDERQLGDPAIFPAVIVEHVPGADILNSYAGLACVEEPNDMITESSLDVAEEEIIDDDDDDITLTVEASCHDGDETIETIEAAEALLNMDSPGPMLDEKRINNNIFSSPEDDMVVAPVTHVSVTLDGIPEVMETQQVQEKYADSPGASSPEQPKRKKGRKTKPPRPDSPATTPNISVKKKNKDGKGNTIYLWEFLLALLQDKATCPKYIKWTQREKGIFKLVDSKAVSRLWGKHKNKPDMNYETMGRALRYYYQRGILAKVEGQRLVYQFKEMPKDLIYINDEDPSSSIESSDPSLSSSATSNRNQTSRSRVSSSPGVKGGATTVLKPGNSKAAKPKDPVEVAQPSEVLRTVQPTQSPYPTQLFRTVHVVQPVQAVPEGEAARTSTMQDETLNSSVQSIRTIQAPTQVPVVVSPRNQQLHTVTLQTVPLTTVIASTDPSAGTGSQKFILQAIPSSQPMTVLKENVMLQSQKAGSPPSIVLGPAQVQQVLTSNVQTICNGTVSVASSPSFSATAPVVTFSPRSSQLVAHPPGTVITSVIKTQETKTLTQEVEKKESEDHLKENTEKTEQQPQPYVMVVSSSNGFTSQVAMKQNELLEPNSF
Chain of SPIB (Q01892 whole entry): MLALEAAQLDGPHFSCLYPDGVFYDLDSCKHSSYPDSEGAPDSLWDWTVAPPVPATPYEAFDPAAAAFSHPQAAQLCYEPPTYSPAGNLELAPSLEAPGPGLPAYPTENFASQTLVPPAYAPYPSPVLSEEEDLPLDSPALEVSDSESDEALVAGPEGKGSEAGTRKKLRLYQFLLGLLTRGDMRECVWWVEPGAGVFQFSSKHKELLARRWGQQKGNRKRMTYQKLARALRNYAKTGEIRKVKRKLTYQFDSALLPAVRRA

## GAACAT
FLI1
  binding signal: 1.01 fold enrichment (6-mer frequency, TF over GST control)
ELK1
  binding signal: 1.02 fold enrichment (6-mer frequency, TF over GST control)
GABPA
  binding signal: 1.09 fold enrichment (6-mer frequency, TF over GST control)
ERG
  binding signal: 1.03 fold enrichment (6-mer frequency, TF over GST control)
ELF1
  binding signal: 1.02 fold enrichment (6-mer frequency, TF over GST control)
EHF
  binding signal: 1.05 fold enrichment (6-mer frequency, TF over GST control)
SPI1
  binding signal: 1.04 fold enrichment (6-mer frequency, TF over GST control)
SPIB
  binding signal: 1.01 fold enrichment (6-mer frequency, TF over GST control)
ELK3
  binding signal: 1.16 fold enrichment (6-mer frequency, TF over GST control)

## TCACAT
FLI1
  binding signal: 1.23 fold enrichment (6-mer frequency, TF over GST control)
ELK1
  binding signal: 1.25 fold enrichment (6-mer frequency, TF over GST control)
GABPA
  binding signal: 1.23 fold enrichment (6-mer frequency, TF over GST control)
ERG
  binding signal: 1.29 fold enrichment (6-mer frequency, TF over GST control)
ELF1
  binding signal: 1.32 fold enrichment (6-mer frequency, TF over GST control)
EHF
  binding signal: 1.27 fold enrichment (6-mer frequency, TF over GST control)
SPI1
  binding signal: 1.32 fold enrichment (6-mer frequency, TF over GST control)
SPIB
  binding signal: 1.19 fold enrichment (6-mer frequency, TF over GST control)
ELK3
  binding signal: 1.24 fold enrichment (6-mer frequency, TF over GST control)

## ATGGGT
FLI1
  binding signal: 1.39 fold enrichment (6-mer frequency, TF over GST control)
ELK1
  binding signal: 1.37 fold enrichment (6-mer frequency, TF over GST control)
GABPA
  binding signal: 1.28 fold enrichment (6-mer frequency, TF over GST control)
ERG
  binding signal: 1.43 fold enrichment (6-mer frequency, TF over GST control)
ELF1
  binding signal: 1.3 fold enrichment (6-mer frequency, TF over GST control)
EHF
  binding signal: 1.46 fold enrichment (6-mer frequency, TF over GST control)
SPI1
  binding signal: 1.21 fold enrichment (6-mer frequency, TF over GST control)
SPIB
  binding signal: 1.29 fold enrichment (6-mer frequency, TF over GST control)
ELK3
  binding signal: 1.44 fold enrichment (6-mer frequency, TF over GST control)

## TATAAG
FLI1
  binding signal: 1.15 fold enrichment (6-mer frequency, TF over GST control)
ELK1
  binding signal: 1.23 fold enrichment (6-mer frequency, TF over GST control)
GABPA
  binding signal: 1.16 fold enrichment (6-mer frequency, TF over GST control)
ERG
  binding signal: 1.12 fold enrichment (6-mer frequency, TF over GST control)
ELF1
  binding signal: 1.17 fold enrichment (6-mer frequency, TF over GST control)
EHF
  binding signal: 1.1 fold enrichment (6-mer frequency, TF over GST control)
SPI1
  binding signal: 1.13 fold enrichment (6-mer frequency, TF over GST control)
SPIB
  binding signal: 1.12 fold enrichment (6-mer frequency, TF over GST control)
ELK3
  binding signal: 1.24 fold enrichment (6-mer frequency, TF over GST control)

## AATATA
FLI1
  binding signal: 1.28 fold enrichment (6-mer frequency, TF over GST control)
ELK1
  binding signal: 1.38 fold enrichment (6-mer frequency, TF over GST control)
GABPA
  binding signal: 1.35 fold enrichment (6-mer frequency, TF over GST control)
ERG
  binding signal: 1.33 fold enrichment (6-mer frequency, TF over GST control)
ELF1
  binding signal: 1.37 fold enrichment (6-mer frequency, TF over GST control)
EHF
  binding signal: 1.42 fold enrichment (6-mer frequency, TF over GST control)
SPI1
  binding signal: 1.37 fold enrichment (6-mer frequency, TF over GST control)
SPIB
  binding signal: 1.28 fold enrichment (6-mer frequency, TF over GST control)
ELK3
  binding signal: 1.43 fold enrichment (6-mer frequency, TF over GST control)

## GCCCTC
FLI1
  binding signal: 1.12 fold enrichment (6-mer frequency, TF over GST control)
ELK1
  binding signal: 1.18 fold enrichment (6-mer frequency, TF over GST control)
GABPA
  binding signal: 1.25 fold enrichment (6-mer frequency, TF over GST control)
ERG
  binding signal: 1.11 fold enrichment (6-mer frequency, TF over GST control)
ELF1
  binding signal: 1.17 fold enrichment (6-mer frequency, TF over GST control)
EHF
  binding signal: 1.18 fold enrichment (6-mer frequency, TF over GST control)
SPI1
  binding signal: 1.1 fold enrichment (6-mer frequency, TF over GST control)
SPIB
  binding signal: 1.18 fold enrichment (6-mer frequency, TF over GST control)
ELK3
  binding signal: 1.15 fold enrichment (6-mer frequency, TF over GST control)

## GGTTTC
FLI1
  binding signal: 1.53 fold enrichment (6-mer frequency, TF over GST control)
ELK1
  binding signal: 1.39 fold enrichment (6-mer frequency, TF over GST control)
GABPA
  binding signal: 1.54 fold enrichment (6-mer frequency, TF over GST control)
ERG
  binding signal: 1.6 fold enrichment (6-mer frequency, TF over GST control)
ELF1
  binding signal: 1.54 fold enrichment (6-mer frequency, TF over GST control)
EHF
  binding signal: 1.51 fold enrichment (6-mer frequency, TF over GST control)
SPI1
  binding signal: 1.6 fold enrichment (6-mer frequency, TF over GST control)
SPIB
  binding signal: 1.52 fold enrichment (6-mer frequency, TF over GST control)
ELK3
  binding signal: 1.62 fold enrichment (6-mer frequency, TF over GST control)

Reference: paper PMC7862700, “An all-to-all approach to the identification of sequence-specific readers for epigenetic DNA modifications on cytosine”
